# Most compounds without a hit are left out; they make up all but 0.26% or so of the library.
# a7 integrin act: activators of alpha7 integrin expression for muscular dystrophy | alpha7betagal myoblasts, beta-gal FDG fluorescence, 48 h | Potency, µM (doses to about 38.3 µM), without a hit: at the top dose activation, hits mostly activators | hit rate 0.064% among 350,000 | AID 624291;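 further: potency means the concentration at half of the fitted maximal effect; 100% = response of the positive control SU9516; nearly all actives have a fitted effect of over 60% in size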
#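 alpha7betagal+/- myoblasts (passage 13, 250/well) treated 48 h at 37C with compounds at 1:260 dilution of DMSO stock. Lysed, then beta-galactosidase activity read as FDG fluorescence (ex 480/em 540) after 30 min, with pre-read for autofluorescence.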
# CBFb-RUNX1 inh: inhibitors of human CBF-beta and RUNX1 interaction | Q01196+Q13951 | AlphaScreen CBFb-His/RUNX1-biotin binding, biochemical | Potency, µM (series often up to 59.8 µM), for the others: at the top dose activity, negative = inhibition, hits mostly inhibitors | 230,000 tested, under 10 active | AID 1477; further: % of control where 0% means no effect
#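 CBFb-His/RUNX1-biotin, 30 nM each, preincubated 20 min RT; compound 15 min RT; Ni + streptavidin beads 50 ng each, 90 min RT; AlphaScreen read.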
# TCR activator: activators of T cell receptors; primary human leukocytes, anti-CD3, IL-2 HTRF, 48 h; AID 504894; Potency, µM (series often up to 9.22 µM), inactives show at the top dose activation of IL-2 secretion, usual class: activators; 330,000 tested, under 10 active; further: % of control where 0% means no effect
#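 Activity was scored as IL-2 release from primary human leukocytes given only a TCR signal (a-CD3 beads) plus compound for 48 hr. Detection used a two-antibody HTRF format read at 665nm.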
# PTAP TSG101 blk: blocks PTAP/TSG101 interaction to inhibit HIV-1 budding | Fluorescence polarization, FITC-PTAP peptide / Tsg101 binding | Potency, µM (highest dose often 115 µM), for inactives: at the highest dose activity change, negative = inhibition, actives largely listed as inhibitors | 340,000 tested, under 10 active | AID 493005; active means well fitted inhibition curve with a large enough effect in the main read-out, with a control signal flat, not every such curve was filed as active; inconclusive means small, poorly fitted or top-dose-only effect, or effect the other way, or a change in a side signal; inactive means no such curve, though single readings can be large or run the other way; further: potency means the concentration at half of the fitted maximal effect; % of control where 0% means no effect
# Target sequence (Q99816 whole entry, looked up): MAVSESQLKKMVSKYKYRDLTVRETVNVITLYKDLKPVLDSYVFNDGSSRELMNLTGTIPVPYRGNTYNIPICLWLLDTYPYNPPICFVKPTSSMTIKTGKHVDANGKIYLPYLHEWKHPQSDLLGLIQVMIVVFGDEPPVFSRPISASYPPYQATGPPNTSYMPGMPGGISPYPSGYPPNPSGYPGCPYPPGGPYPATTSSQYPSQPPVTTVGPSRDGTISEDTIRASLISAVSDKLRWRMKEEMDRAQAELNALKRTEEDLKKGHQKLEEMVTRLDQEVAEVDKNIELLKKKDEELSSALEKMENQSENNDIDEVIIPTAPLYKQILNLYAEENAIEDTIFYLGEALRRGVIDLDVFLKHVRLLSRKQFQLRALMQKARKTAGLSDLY
#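 Compounds were pin-transferred onto Tsg101 binding domain (10 uM final) in HEPES pH 7.5 buffer, then FITC-PTAP peptide was added at 50 nM final. After 20 min at RT, polarization reported peptide displacement across a qHTS concentration series.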
# TSHR antagonist: blocks TSH signaling through the human TSH receptor; hit rate 0.2% among 330,000; activity change, negative = inhibition, % at 11.5 µM; TSHR-expressing cells, TSH-stimulated cAMP HTRF, 2 h; stronger effect = lower value; AID 504810; P16473;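 active means activity change below a set negative limit, meaning inhibition stronger than a set level, cut at about -70% in these data; inconclusive means activity change between two set negative limits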; further: on the % scale 0 is the no-effect control and ±100 the full control effect
#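 TSHR-expressing cells, 200/well, pre-treated with compound, then stimulated with EC80 TSH (4nM final) for 2 hours at 37 deg C. cAMP measured by competitive HTRF: anti-cAMP cryptate antibody in lysis buffer plus cAMP-d2, read after 30 minutes at room temperature.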
# MBNL1 CUG block: blocks human MBNL1 binding to CUG repeat RNA; TR-FRET MBNL1-His/biotin-(CUG)12 binding, 665/545 ratio; hit rate 0.036% among 280,000; Potency, µM (top dose mostly 57.5 µM), for the others: at the highest dose activity change, negative = inhibition, most hits filed as inhibitors; active means well fitted inhibition curve with a large enough effect in the signal ratio, with a control signal flat, not every such curve was filed as active; inconclusive means small, poorly fitted or top-dose-only effect, or effect the other way, or a change in a side signal; inactive means no such curve, though single readings can be large or run the other way; the % refers to the signal ratio; further: potency means the concentration at half of the fitted maximal effect; on the % scale 0 is the no-effect control and ±100 the full control effect
# Target sequence (Q9NR56 whole entry, looked up): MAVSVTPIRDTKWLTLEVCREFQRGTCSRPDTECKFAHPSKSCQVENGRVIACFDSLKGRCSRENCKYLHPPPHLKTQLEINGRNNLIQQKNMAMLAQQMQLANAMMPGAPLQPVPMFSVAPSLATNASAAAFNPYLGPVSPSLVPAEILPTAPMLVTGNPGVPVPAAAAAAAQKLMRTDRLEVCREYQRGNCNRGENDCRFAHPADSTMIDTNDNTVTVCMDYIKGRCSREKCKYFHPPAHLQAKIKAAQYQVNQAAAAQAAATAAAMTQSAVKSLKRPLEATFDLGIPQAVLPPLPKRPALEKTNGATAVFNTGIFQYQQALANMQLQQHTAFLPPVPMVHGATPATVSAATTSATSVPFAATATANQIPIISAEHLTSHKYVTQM
#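 MBNL1-His + Biotin-(CUG)12, cpd titration 92 nM–58 uM; Tb anti-His Ab 0.055 ng/ul, SA-XL665 5 nM (final); 60 min RT; ratiometric 665/545 nm, Ex 340 nm; normalized to buffer and full-complex controls.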
# The depositor's hits bear a star; ? = inconclusive; · = not tested or not shown; [ ] = remark or other dose. Unless noted, the call rests on the fitted dose curve; in most records, active means well fitted curve in the direction sought with a large enough effect; inconclusive means small, poorly fitted or top-dose-only effect, or another doubt; inactive means no such curve, though single readings can be large; an effect the other way counts as inactive or inconclusive.
SMILES,a7 integrin act,CBFb-RUNX1 inh,TCR activator,PTAP TSG101 blk,TSHR antagonist,MBNL1 CUG block
CC(=O)c1cccc(NS(=O)(=O)c2ccc(N/C=C\C(=O)c3ccc(F)cc3)cc2)c1,0%,-9%,1%,0%,-34,?
CCCCNc1nc(C)nc2c1nc(-c1ccccc1)n2CCN1CCCCC1,·,1%,·,·,·,·
Cc1cccc(C(=O)NNC(=O)C(=O)NC(C)(C)C)c1,-6%,0%,4%,-1%,19,-15%
C=C[C@@H](C1=CC(=O)C(OC)=C(OC)C1=O)c1ccccc1,·,-11%,·,·,·,·
CCOC(=O)C1CCN(S(=O)(=O)c2c(Cl)ccc3nonc23)CC1,·,·,·,·,-90*,?
Cc1c(C(=O)N2CCOCC2)c(S(=O)(=O)Nc2cccc(Br)c2)c(C)n1C,?,·,-6%,2%,13,3%
Fc1cccc(Cl)c1CNCc1cccnc1,12%,·,-1%,-2%,-106*,-9%
COc1cc(/C=C(\C#N)c2nc3ccccc3s2)cc([N+](=O)[O-])c1O,1%,·,-2%,-12%,-71*,8%
O=C(CN1CCN(C(=O)c2ccccc2)CC1)Nc1ccc(Cl)cc1F,-6%,·,-3%,-3%,-79*,-2%
O=[N+]([O-])c1ccc(N=Nc2c(Cl)cc(O)cc2Cl)cc1,-58%,·,0%,0%,-91*,?
COc1ccc(CNC(=O)C(C)OC(=O)c2cccs2)cc1 (stereo unspecified),-16%,·,6%,-2%,-101*,1%
COc1cccc(N2CCN(c3ncnc4c3cnn4-c3ccc(C)cc3C)CC2)c1,-49%,-18%,4%,-4%,-93*,9%
CO/N=C(/C)CCC(=O)OC[C@@H]1O[C@H](c2ccccc2)C=C[C@@H]1Oc1ccc(OC)cc1,·,-7%[13.1 µM],·,·,·,·
C/C(=N\OCC(=O)OC(C)C(=O)Nc1ccc(C(N)=O)cc1)c1ccc2c(c1)OCO2 (stereo unspecified),4.5µM*,·,-17%,-3%,-7,-6%
O=C(Nc1ccccc1)Nn1cnnc1,-14%,·,-2%,-1%,0,?
O=c1c(-c2ccc(O)cc2)coc2cc(O[C@@H]3O[C@H](CO)[C@@H](O)[C@H](O)[C@H]3O)cc(O)c12,·,6%,·,·,·,·
Cn1ccc(C(=O)Nc2cccnc2Cl)n1,10µM*,·,3%,-7%,-8,-6%
Cn1nccc1NC(=O)Nc1ccccc1,-18%,·,-5%,1%,-7,?
COc1ccc(-c2csc(/C(C#N)=C\c3ccc(O)c([N+](=O)[O-])c3)n2)cc1OC,-2%,?,-7%,-8%,-72*,·
C=CC[C@@H]1[C@H](O)CC[C@@]2(C)[C@H]1CC[C@@H]1[C@@H]2CC[C@]2(C)C([C@H](C)CCCC(C)C)CC[C@@H]12 (stereo partly specified),·,-8%,·,·,·,·
O=C(Nc1ccc2cn[nH]c2c1)c1c(Cl)cccc1Cl,?,-3%,3%[46.1 µM],-2%,-5,-2%
CSCC[C@H](NC(=O)[C@H](Cc1c[nH]c2ccccc12)NC(=O)CCNC(=O)OC(C)(C)C)C(=O)N[C@@H](CC(=O)O)C(=O)N[C@@H](Cc1ccccc1)C(N)=O,·,4%,·,·,·,·
CCOc1ccc(CNC(=O)CCCn2nc(CC)n3c(cc4occc43)c2=O)cc1,-35%,·,1%,-7%,-110*,0%
CS(=O)(=O)N(Cc1ccccc1)c1ccc(C(=O)N2CCN(c3cccc(Cl)c3)CC2)cc1,-30%,-5%,-2%,-7%,-92*,6%
CC(=O)OC[C@@H]1O[C@H](CCON=C(C)C)C=C[C@@H]1OC(C)=O,·,-3%[13.1 µM],·,·,·,·
SMILES,a7 integrin act,CBFb-RUNX1 inh,TCR activator,PTAP TSG101 blk,TSHR antagonist,MBNL1 CUG block
CC(=O)c1c(O)cc(O)c(C(C)=O)c1O,-45%,2%,-3%,-17%,-94*,-1%
O=C(Nn1cnnc1)c1ccc(Cl)c(Cl)c1,12%,·,-4%,-6%,9,0%
O=C(COCc1cc(-c2cccs2)on1)NC1CCCCC1,19%,·,1%,-1%,-88*,8%
CC(=O)N(c1ccccc1C)C1CCCC1,19%,9%,-2%[46.1 µM],-1%,0,4%
O=C(CN1CCN(C(=O)c2ccccc2)CC1)Nc1cc(S(=O)(=O)N2CCCC2)ccc1Cl,-20%,·,4%,1%,-21,·
C=CCN1C(=O)/C(=C/c2ccc(OC(C)=O)c(OCC)c2[N+](=O)[O-])SC1=S,-64%,-5%,-3%,-1%,-92*,?
CCC(CC)C(=O)Nc1c(C(=O)N2CCN(c3ccccc3)CC2)oc2ccccc12,13µM*,·,-9%,0%,-6,-2%
CN(C)c1nc(=S)nc(NCc2ccccc2)[nH]1,46%,-3%,2%,1%,-85*,-20%
CNc1cc([N+](=O)[O-])ccc1OCc1ccccc1,4.5µM*,27%,7%,-5%,7,?
COc1ccc(-c2ccccc2C2NC(C(=O)O)CCC2C)cc1 (stereo unspecified),·,16%[13.1 µM],·,·,·,·
O=C(CSCc1c(F)cccc1Cl)NCc1cccnc1,9%,-6%,5%[46.1 µM],0%,38,·
Cc1cc(C)n2c(=O)c3ccc(Cl)cc3nc2c1C#N,?,1%,3%,1%,-9,11%
Cc1cc(NC(=O)Nc2ccc(Cl)cc2)no1,35%,·,-8%,1%,13,-2%
O=C(CN1C(=O)c2ccccc2S1(=O)=O)NCCSCc1cccc(Cl)c1,13%,·,5%,-2%,-96*,0%
O=C(Nc1ccc(F)cc1)Nc1cccc(Br)c1,18%,·,-1%,-8%,·,·
Cc1cc(Cl)n2c(nc3cc(F)c(F)cc32)c1C#N,-66%,5%,-2%,-2%,-73*,12%
CCCCS(=O)(=O)N1CCCC(C(=O)NCCc2ccccc2)C1 (stereo unspecified),7.1µM*,·,-5%,-5%,-2,-3%
CC1=C(C(N)=O)C(c2ccccn2)n2nc(SCc3ccccc3Cl)nc2N1 (stereo unspecified),1%,5%,-1%,-14%,4,6%
CCN1C(C(=O)c2ccccc2)=C(Nc2ccccc2C)c2ccccc2S1(=O)=O,4%,-7%,1%[46.1 µM],2%,-79*,?
O=C(CCS(=O)(=O)c1ccc(F)cc1)Nc1nc(-c2ccccn2)cs1,-63%,·,7%,6%,-110*,0%
CC(N)(C(=O)O)c1ccc(S(=O)(=O)O)cc1 (stereo unspecified),·,17%,·,·,·,·

# Screening results: PubChem BioAssay, National Center for Advancing Translational Sciences (NCATS)
